Compound activity: PubChem BioAssay, National Center for Advancing Translational Sciences (NCATS)
Hits are enriched below; roughly 17% of the tested compounds scored in any of these assays.
DT40 TDP1 CPT – qHTS for Inhibitors of human tyrosyl-DNA phosphodiesterase 1 (TDP1): qHTS in cells in presence of CPT. chicken DT40 Tdp1-/-;hTDP1 cells + 20 nM CPT, ATP luminescence, 48 h. Potency, µM (doses to about 46.2 µM), hits mostly inhibitors. 12% of 420,000 active. AID 686979, 2013; further: nearly all actives have a fitted effect of over 55% in size
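Chicken DT40 Tdp1-/- cells stably complemented with human TDP1 were seeded at 400 cells/well in medium containing 20 nM camptothecin, exposed to pin-transferred compounds, and grown at 37 °C for at least 48 hr. Viability was read as ATP luminescence.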
HepG2 viability – qHTS for Inhibitors of TGF-b: Cytotox Counterscreen; AID 588856, 2011; 0.76% of 410,000 active; HepG2 CAGA-GFP viability, ATP luminescence, 18 h; Potency, µM (titrated, usually from 46.1 µM), most hits filed as cytotoxic
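CellTiter-Glo luminescence gave cytotoxicity after 18 hours at 37 degrees C. The cells were HepG2 CAGA-GFP in 1% FBS DMEM, stimulated with 500 pg/mL TGF-beta after compound addition. %Activity was normalised to no-cell wells (complete cell-killing) and DMSO (no toxicity), and curves were fitted and classified.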
ATXN2 expr inh – Primary qHTS for Inhibitors of ATXN expression; Potency, µM (series often up to 57 µM), usual class: inhibitors; HEK-293 ATXN2-luciferase reporter, luminescence, 24 h; AID 1745845, 2022; 0.72% of 360,000 active; further: nearly all actives have a fitted effect of over 55% in size
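qHTS (up to 57 uM final) was run with 24 h compound exposure of reporter cells at 37 °C. Each well was multiplexed: SteadyGlo luminescence measured ATXN2-luciferase expression after a fluorogenic Gly-Phe-AFC viability readout (25 uM final).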
S2 tox – Viability Counterscreen for Primary qHTS for Inhibitors of ATXN expression; S2 cells (HEK-293 line with an ATXN2-luciferase reporter) viability, CellTiter-Fluor protease fluorescence, 24 h; Potency, µM (titrated, usually from 56.7 µM), most hits filed as cytotoxic; 0.49% of 400,000 active; AID 651635, 2014; further: nearly all actives have a fitted effect of over 40% in size
TGFb inhibitor – qHTS for Inhibitors of TGF-b. 1.2% of 410,000 active. HepG2 CAGA-GFP TGF-b/SMAD3 reporter, GFP fluorescence, 18 h; TGF-beta stimulated, 500 pg/mL final. Potency, µM (titrated, usually from 46.1 µM), usual class: inhibitors; further: nearly all actives have a fitted effect of over 65% in size
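HEPG2 CAGA-GFP, 1000 cells/well; 2 h settle, 37 C; cpd via pin tool; TGF-b 500 pg/mL final; 18 h, 37 C; GFP imaging ex488/em500-530; %Activity normalised to -TGF-b and +DMSO controls; CRC fit, curve class.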
DT40 TDP1 no CPT – qHTS for Inhibitors of human tyrosyl-DNA phosphodiesterase 1 (TDP1): qHTS in cells in absence of CPT. DT40 Tdp1-/- hTDP1 cells, no CPT, ATP luminescence, 48 h. Potency, µM (titrated, usually from 46.2 µM), actives largely listed as inhibitors. 15% of 420,000 active; further: nearly all actives have a fitted effect of over 55% in size
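Seeded 400 DT40-hTDP1 cells/well (vehicle DMSO, no 20 nM CPT); pinned compounds; ≥48 hr at 37 °C; CellTiter-Glo luminescence as viability measure.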
Of the large screens only hits and unclear results are named; the others gave an inactive call. The call rests on the fitted dose curve; in most records, active means well fitted curve in the direction sought with a large enough effect; inconclusive means small, poorly fitted or top-dose-only effect, or another doubt; inactive means no such curve, though single readings can be large; an effect the other way counts as inactive or inconclusive.

C[C@H](CO)N1C[C@H](C)[C@@H](CN(C)Cc2ccc(-c3ccccc3)cc2)Oc2c(NC(=O)c3ccncc3)cccc2C1=O	DT40 TDP1 CPT 16µM, ATXN2 expr inh inconclusive, S2 tox inconclusive, TGFb inhibitor inconclusive, DT40 TDP1 no CPT 23µM
O=C(NCCc1ccccc1)[C@@H]1CC=C[C@@H]2CCN(Cc3ccc(Cl)c(Cl)c3)C(=O)[C@@H]21	DT40 TDP1 CPT 4µM, TGFb inhibitor inconclusive, DT40 TDP1 no CPT 10µM (no result: S2 tox)
COc1ccc(OC(=O)N(C)C[C@@H]2OCc3cnnn3CCCC(=O)N([C@H](C)CO)C[C@@H]2C)cc1	none
CC(C)C(=O)N1CCC(CN=Cc2c(O)n(C3CCCCC3)c(=O)n(C3CCCCC3)c2=O)CC1	DT40 TDP1 CPT inconclusive, DT40 TDP1 no CPT 23µM
CC(C)=CCc1c(O)cc2c(c1O)C(=O)CC(c1ccc(O)cc1)O2 (configuration not stated)	DT40 TDP1 CPT 16µM, TGFb inhibitor inconclusive, DT40 TDP1 no CPT 23µM
CC(C)(C)NCC(O)c1cc(Cl)c(N)c(C(F)(F)F)c1 (configuration not stated)	S2 tox inconclusive (no result: HepG2 viability, TGFb inhibitor)
C=CCN1C(=O)NC(=O)/C(=C/c2ccc(OC)c(CSc3ccccn3)c2)C1=O	DT40 TDP1 CPT inconclusive, S2 tox inconclusive, DT40 TDP1 no CPT inconclusive
CC1(C)N(O)C(c2ccc(C(=O)O)cc2)=[N+]([O-])C1(C)C	none (no result: HepG2 viability, ATXN2 expr inh, S2 tox, TGFb inhibitor)
O=c1c2ccccc2nc(CNCC2CCCO2)n1-c1ccc(F)cc1 (configuration not stated)	DT40 TDP1 CPT inconclusive
C[C@]1(O)CCC2C3CC[C@H]4C[C@@H](OC(=O)CNC(=O)CN)CC[C@]4(C)C3CC[C@@]21C (some centres not stated)	DT40 TDP1 CPT inconclusive, DT40 TDP1 no CPT inconclusive
C/C=C1\C[C@H](C)[C@@](O)(CO)C(=O)OCC2=CCN3CC[C@@H](OC1=O)[C@@H]23	none (no result: DT40 TDP1 CPT, HepG2 viability, ATXN2 expr inh, TGFb inhibitor, DT40 TDP1 no CPT)
CN(C)CCN=Cc1c(O)n(C2CCCCCC2)c(=O)[nH]c1=O	TGFb inhibitor inconclusive
Cc1ccc(C)c(N2CCN(c3ncnc4onc(C)c34)CC2)c1	DT40 TDP1 CPT inconclusive, ATXN2 expr inh inconclusive, TGFb inhibitor inconclusive, DT40 TDP1 no CPT 13µM
O=C(Cc1ccc(Cl)c(Cl)c1)N1CCCCC1CN1CCCC1 (configuration not stated)	none (no result: HepG2 viability, ATXN2 expr inh, S2 tox, TGFb inhibitor)
C=CCn1c(O)c(C(CC)=NCc2cc(OC)cc(OC)c2)c(=O)[nH]c1=O	DT40 TDP1 CPT 7.3µM, DT40 TDP1 no CPT 7.3µM
CCOc1ccc(NCc2cccn2-c2nnc(N3CCC(C(=O)NCc4ccc(C)cc4)CC3)s2)cc1	DT40 TDP1 CPT 9.2µM, DT40 TDP1 no CPT 7.3µM (no result: ATXN2 expr inh, S2 tox, TGFb inhibitor)
O=C(CCCCl)c1ccc(F)cc1	none (no result: DT40 TDP1 CPT, HepG2 viability, TGFb inhibitor, DT40 TDP1 no CPT)
CC(=O)OC(C)(C)/C=C/C(=O)[C@](C)(O)C1[C@H](O)C[C@@]2(C)C3CC=C4C(C[C@H](O)C(=O)C4(C)C)[C@]3(C)C(=O)C[C@]12C (some centres not stated)	DT40 TDP1 CPT 0.0082µM, ATXN2 expr inh inconclusive, S2 tox inconclusive, TGFb inhibitor inconclusive, DT40 TDP1 no CPT 0.021µM
O=C(CCc1ccc(O)cc1)N1C[C@H]2C[C@@H](C1)c1cccc(=O)n1C2	none
c1ccc(CNc2c3c(nc4ccccc24)CCC3)cc1	DT40 TDP1 CPT inconclusive, ATXN2 expr inh 18µM, S2 tox inconclusive, TGFb inhibitor inconclusive, DT40 TDP1 no CPT 15µM
CC(=O)Oc1c2c(c(CC=C(C)C)c3c1C(=O)C1=CC4CC5C(C)(C)OC(C/C=C(\C)C(=O)O)(C4=O)[C@]15O3)OC(C)(CCC=C(C)C)C=C2 (some centres not stated)	DT40 TDP1 CPT 0.82µM, DT40 TDP1 no CPT 0.92µM (no result: HepG2 viability, ATXN2 expr inh, S2 tox, TGFb inhibitor)
CC(C)CNc1c2c(nc3ccccc13)CCC2	DT40 TDP1 CPT inconclusive, ATXN2 expr inh inconclusive, DT40 TDP1 no CPT 18µM
[Cl][Pt+2][Cl].[NH-]C1CCCCC1[NH-] (configuration not stated)	DT40 TDP1 CPT 2.3µM, DT40 TDP1 no CPT 5.8µM
O=C(O)[C@@H](O)[C@H](O)C(=O)O	none
Cc1cc(/C=C2\C(=O)NC(=O)N(c3ccc(Cl)cc3)C2=O)c(C)n1-c1sc2c(c1C#N)CCCC2	DT40 TDP1 CPT inconclusive, S2 tox inconclusive, TGFb inhibitor 3.5µM, DT40 TDP1 no CPT inconclusive (no result: ATXN2 expr inh)
CCOC(=O)c1cnc(SCc2ccc(Cl)c(Cl)c2)nc1N1CC1	DT40 TDP1 CPT 0.58µM, S2 tox inconclusive, DT40 TDP1 no CPT 0.82µM
CCN(Cc1ccccc1)C(=O)Cn1c(=O)oc2ccccc21	none
CC1CN(c2ccc([N+](=O)[O-])c3cccnc23)CC(C)N1 (configuration not stated)	DT40 TDP1 no CPT 23µM
Cc1cccc(-n2c(C)nc3ccccc3c2=O)c1C	DT40 TDP1 CPT 5.8µM, DT40 TDP1 no CPT 21µM
CCC(C(=O)c1ccccc1)P(=O)(NN)c1ccccc1 (configuration not stated)	none
CC(C)(C)c1[nH]nc2c1C(c1ccoc1)C(C#N)=C(N)O2 (configuration not stated)	DT40 TDP1 no CPT inconclusive
Cn1cc(C(=O)OCC(=O)NC2(C#N)CCCCC2)c2ccccc21	none
CCOc1ccc(-c2cc(C)[n+](CCN3CCOCC3)c(-c3ccc(OCC)cc3)c2)cc1	DT40 TDP1 CPT 1.5µM, DT40 TDP1 no CPT 1.3µM
COC(=O)C1=C(c2cccc(C#N)c2)C[C@@H]2CC[C@H]1N2C(=O)NCCCOC(C)C	none
NC(=O)C(c1ccccc1)(c1ccccc1)[C@@H]1CCN(CCc2ccc3c(c2)CCO3)C1	DT40 TDP1 CPT inconclusive, ATXN2 expr inh inconclusive, S2 tox inconclusive, DT40 TDP1 no CPT 19µM (no result: HepG2 viability, TGFb inhibitor)
O=C(Cn1c(=O)oc2ccccc21)N(Cc1ccccc1)C1CCS(=O)(=O)C1 (configuration not stated)	DT40 TDP1 CPT 23µM, DT40 TDP1 no CPT inconclusive
CNCC(O)c1cccc(OC(=O)c2ccccc2C)c1 (configuration not stated)	none
Cc1ccc2nc(NC(=O)c3cccn(Cc4ccc(Cl)cc4)c3=O)sc2c1	none
COc1cc(OC)cc(-c2sc3ccc(OC)cc3c2-c2ccc(OCCN3CCOCC3)cc2)c1	DT40 TDP1 CPT inconclusive, DT40 TDP1 no CPT inconclusive
OCC1CCCN2CCCCC12 (configuration not stated)	none (no result: HepG2 viability, ATXN2 expr inh, S2 tox, TGFb inhibitor)
COc1cc2c(cc1OC)-c1c(OC)c(OC)cc3c1[C@H](C2)N(C)CC3	DT40 TDP1 CPT inconclusive, DT40 TDP1 no CPT 16µM
CN(N=O)c1cc(O)ccc1O	TGFb inhibitor inconclusive (no result: DT40 TDP1 CPT, ATXN2 expr inh, S2 tox, DT40 TDP1 no CPT)
O=C(Cc1n[nH]c(=O)c2ccccc12)OCc1c(Cl)cccc1Cl	DT40 TDP1 CPT inconclusive, DT40 TDP1 no CPT inconclusive
Cc1ccc(C2=NC(C)(C)N3C2C3c2ccc([N+](=O)[O-])cc2)cc1 (configuration not stated)	DT40 TDP1 CPT inconclusive, DT40 TDP1 no CPT 21µM
